AmpC no deterg: blocks E. coli AmpC beta-lactamase in detergent-free assay; AID 485341; Potency, µM (highest dose often 57.1 µM), for the others: at the top dose activity change, negative = inhibition, hits mostly inhibitors; P00811; AmpC nitrocefin hydrolysis, absorbance 480 nm, 0.0001% Triton; hit rate 0.52% among 330,000;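 further: potency means the concentration at half of the fitted maximal effect; plate controls were no compound for no effect and no enzyme for full effect; nearly all actives have a fitted effect of over 20% in size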
Target sequence (P00811 whole entry, looked up): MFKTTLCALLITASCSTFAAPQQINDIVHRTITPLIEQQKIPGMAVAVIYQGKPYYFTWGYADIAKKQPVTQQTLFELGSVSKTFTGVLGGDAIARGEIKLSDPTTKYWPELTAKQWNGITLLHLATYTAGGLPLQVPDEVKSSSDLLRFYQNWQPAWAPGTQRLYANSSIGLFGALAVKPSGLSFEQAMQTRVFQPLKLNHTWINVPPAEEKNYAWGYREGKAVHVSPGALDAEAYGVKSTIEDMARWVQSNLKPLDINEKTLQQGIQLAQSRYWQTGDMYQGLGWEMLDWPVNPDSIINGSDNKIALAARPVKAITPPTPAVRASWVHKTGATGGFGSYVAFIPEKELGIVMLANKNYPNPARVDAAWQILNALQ
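AmpC (5.3 nM in the dispensed reagent) in 20 mM phosphate pH 7.0 with 0.01% (detergent screen) or 0.0001% Triton X-100 was preincubated with compounds for 15 min at room temperature. Nitrocefin was then added from an 800 uM solution, and hydrolysis was followed at 480 nm.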
AmpC inh detg: blocks E. coli AmpC beta-lactamase in detergent assay | P00811 | AmpC hydrolysis of nitrocefin, absorbance 480 nm, 0.01% Triton | Potency, µM (series often up to 114 µM), inactives show at the top dose activity change, negative = inhibition, usual class: inhibitors | hit rate 0.041% among 370,000 | AID 485294;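 further: potency means the concentration at half of the fitted maximal effect; 0% = no-compound wells and -100% = no-enzyme wells; nearly all actives have a fitted effect of over 25% in size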
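20 mM phosphate pH 7.0 + 0.01% (detergent screen) or 0.0001% Triton X-100; 5.3 nM AmpC reagent; cpd preinc 15 min RT; nitrocefin (800 uM stock) to start; A480 q20 s × 4 min; Activity was normalised to no-enzyme and no-compound control wells.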
RE007 growth inh: less growth of the S. pombe RE007 Vpr strain. hit rate 0.21% among 360,000. Potency, µM (doses to about 92.2 µM), without a hit: top-dose activity change, negative = less growth, usual class: inhibitors. S. pombe RE007 Vpr strain, BacTiter-Glo ATP luminescence, 24 h. AID 651644; active means well fitted falling curve with a large enough effect; inconclusive means small, poorly fitted or top-dose-only effect; inactive means no such curve, though single readings can be large or run the other way; further: potency means the concentration at half of the fitted maximal effect; on the % scale 0 is the no-effect control and ±100 the full control effect; nearly all actives have a fitted effect of over 50% in size
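Fission yeast strain RE007, carrying one chromosomally integrated HIV-1 vpr copy, was seeded at OD 0.01 in PMG+AL medium with 23 nL pinned compound. After 24 h at 30 °C and 99% humidity, viability was read by BacTiter-Glo luminescence.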
SARS PLpro yeast-1: SARS-CoV PLP inhibition in yeast. Potency, µM (highest dose often 32.9 µM), for the others: at the highest dose activity, positive = growth rescue, usual class: activators. S. cerevisiae expressing SARS-CoV PLpro, growth rescue. hit rate 0.19% among 330,000. AID 485353; calls by dose curve; further: potency means the concentration at half of the fitted maximal effect; 0% is about no effect; nearly all actives have a fitted effect of over 55% in size
Sm TGR block: inhibitors of Schistosoma mansoni thioredoxin glutathione reductase | Potency, µM (highest dose often 114 µM), inactives show at the highest dose activity change, negative = inhibition, hits mostly inhibitors | AID 485364 | hit rate 3% among 360,000 | purified TGR, DTNB reduction, TNB absorbance 405 nm; further: potency means the concentration at half of the fitted maximal effect; on the % scale 0 is the no-effect control and ±100 the full control effect; nearly all actives have a fitted effect of over 60% in size
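TGR 20 nM + NADPH 100 uM (dispensed conc.), cpd preinc 15 min RT; start with NADPH (500 uM addition) then DTNB (15 mM addition). Kinetic TNB absorbance, 405 nm filter. Four-parameter Hill fit across titration.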
Tb PYK inh: inhibitors of Trypanosoma brucei pyruvate kinase. TbPYK enzyme, Kinase-Glo Plus ATP luminescence, 45 min. hit rate 0.12% among 410,000. Potency, µM (series often up to 76.8 µM), inactives show top-dose activity, negative = inhibition, most hits filed as inhibitors; further: potency means the concentration at half of the fitted maximal effect; on the % scale 0 is the no-effect control and ±100 the full control effect; nearly all actives have a fitted effect of over 50% in size
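Activity of T. brucei pyruvate kinase was followed by Kinase-Glo Plus luminescence after the enzyme reacted 45 min at room temperature with 130 uM ADP (final) and substrate. Test compounds were added before ADP at multiple concentrations.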
SARS PLpro yeast-2: Inhibits SARS-CoV PLP in yeast, hit validation | calls only | yeast expressing SARS-CoV PLpro, growth phenotype rescue | shares compounds with SARS PLpro yeast-1 | hit rate 19% among 1,000 | AID 652038; call rule not given here
* = called active by the depositor. Compounds with a hit are over-represented: about 3.3% of the library has one in this group of screens. Unless noted, the call rests on the fitted dose curve; in most records, active means well fitted curve in the direction sought with a large enough effect; inconclusive means small, poorly fitted or top-dose-only effect, or another doubt; inactive means no such curve, though single readings can be large; an effect the other way counts as inactive or inconclusive.

Cc1cccc(N2C(=O)CC(N3CCN(c4ccc(Cl)cc4)CC3)C2=O)c1 (stereo not drawn) was read as AmpC no deterg 105.0%, AmpC inh detg inconclusive, RE007 growth inh -1.4%, SARS PLpro yeast-1 -14.1%, Sm TGR block -20.0% and Tb PYK inh 2.5%.
Screening CCN(Cc1ccccc1)C(=O)Cn1c(=O)n(-c2ccc(Cl)c(Cl)c2)c(=O)c2c(C)c(C(=O)N(C)C)sc21 returned AmpC inh detg 0.2%, Sm TGR block -17.9% and Tb PYK inh -3.3%.
For COc1ccc(CCNC(=O)CSc2ccc(-c3ccncc3)nn2)cc1 the results were AmpC no deterg -22.9%, AmpC inh detg 5.8%, RE007 growth inh 0.3%, SARS PLpro yeast-1 -0.3%, Sm TGR block -0.1% and Tb PYK inh 8.9%.
For O=C(N/N=C/c1ccc(-n2ccnc2)cc1)c1cccs1 the results were AmpC no deterg -33.6%, AmpC inh detg 6.3%, RE007 growth inh -10.2%, SARS PLpro yeast-1 inconclusive, Sm TGR block 0.5%, Tb PYK inh -3.0% and SARS PLpro yeast-2 inactive.
Screening O=C1c2[nH]nc(-c3ccccc3O)c2C(c2ccc(Cl)cc2)N1CCc1ccccc1 (stereo not drawn) returned AmpC inh detg 8.7%, Sm TGR block 8.4% and Tb PYK inh -6.0%.
`CCN(c1cccc(C)c1)S(=O)(=O)c1cccc(C(=O)O)c1` gave AmpC no deterg -12.5%, AmpC inh detg 1.3%, RE007 growth inh 13.3%, SARS PLpro yeast-1 inconclusive, Sm TGR block 0.0%, Tb PYK inh -0.3% and SARS PLpro yeast-2 inactive.
For COc1cccc(C(=O)Nc2nc(-c3ccccc3)c(-c3ccccc3)o2)c1 the results were AmpC no deterg -8.8%, AmpC inh detg inconclusive, RE007 growth inh 4.4%, SARS PLpro yeast-1 inconclusive, Sm TGR block 1.0%, Tb PYK inh 2.6% and SARS PLpro yeast-2 active.
For O=C(Cc1cnn(-c2ccccc2)c1)c1ccc(O)c(O)c1O the results were AmpC no deterg -54.8%, AmpC inh detg -0.4%, RE007 growth inh 18.9%, SARS PLpro yeast-1 inconclusive, Sm TGR block inconclusive, Tb PYK inh -12.6% and SARS PLpro yeast-2 inactive.
Screening CC(=O)N1c2nc(C(C)C)nn2C2(CCCCC2)[C@@H]2CCCC[C@@H]21 returned AmpC inh detg 18.5%, Sm TGR block 4.6% and Tb PYK inh 0.7%.
Screening CC(NNC(=O)c1ccccc1)c1ccccc1 (stereo not drawn) returned Tb PYK inh -6.6%.
`CN(C)S(=O)(=O)c1ccc2c(c1)N(CC(=O)Nc1ccc(OC(F)(F)F)cc1)C(=O)CS2` gave AmpC inh detg -8.7%, Sm TGR block -2.9% and Tb PYK inh -3.3%.
Screening O=C(c1ccc(Cl)cc1)C1C2C(=O)N(c3ccccc3)C(=O)C2C2CCCN21 (stereo not drawn) returned AmpC no deterg -12.3%, AmpC inh detg -6.0%, RE007 growth inh -0.8%, SARS PLpro yeast-1 -13.1%, Sm TGR block inconclusive and Tb PYK inh -0.2%.
Screening CCCSc1nnc2[nH]c(=O)cc(C)n12 returned AmpC inh detg 1.1%, Sm TGR block -1.0% and Tb PYK inh -2.9%.

Screening data: PubChem, National Center for Advancing Translational Sciences (NCATS)
